In PubChem BioAssay (Tox21) one finds Potency and activity change, negative = inhibition data, which are given here for 29 compounds.

The target of assay [1] is Nuclear receptor subfamily 1 group I member 2 (Homo sapiens) (UniProt O75469). As to the kind of experiment: CYP3A4 induction through human pregnane X receptor (PXR) by small molecules, qHTS assay (AID 1346984). Also: nearly all actives have a fitted effect of over 40% in size. In outline:
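Human PXR activation is tracked via CYP3A4 promoter-luciferase in DPX-2 (HepG2) cells. Compounds treat cells for 24hr at 37C, and luminescence is read after One-Glo.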
(In qHTS, concentration-response curves come from the screen itself.)

For assay [2] the target is unchanged. As to the kind of experiment: Human pregnane X receptor (PXR) activation by small molecules, qHTS assay (AID 1346985). Also: nearly all actives have a fitted effect of over 40% in size. In outline: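 DPX-2 cells (HepG2 co-transfected with a PXR response element and a CYP3A4-promoter luciferase construct) were seeded at 2,000 per well, rested 5 hr at 37C, then exposed to DMSO-dissolved compounds for 24 hr. Activation was read as luciferase luminescence.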

Assay [3] has as its target Cytochrome P450 2D6 (Homo sapiens) (UniProt P10635). As to the kind of experiment: Cytochrome P450 Family 2 Subfamily D Member 6 (CYP2D6) small molecule antagonists: luciferase reporter qHTS assay (AID 1671196). Also: nearly all actives have a fitted effect of over 50% in size. Also: potency is read from the fitted curve at half-maximal effect. As to activity change, negative = inhibition: series mostly up to about 120 µM. In outline: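 Quantitative HTS of Tox21 chemicals against CYP2D6 using a luminescent proluciferin substrate. After NADPH addition, 1 h room-temperature reaction; luminescence recorded 20 min post detection reagent.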

The target of assay [4] is Cytochrome P450 2C19 (Homo sapiens) (UniProt P33261). Description: Cytochrome P450 Family 2 Subfamily C Member 19 (CYP2C19) small molecule antagonists: luciferase reporter qHTS assay (AID 1671197). Also: nearly all actives have a fitted effect of over 65% in size. Also: potency is read from the fitted curve at half-maximal effect. As to activity change, negative = inhibition: series mostly up to about 120 µM. In outline:
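Quantitative high-throughput screen of the Tox21 library using CYP2C19 with proluciferin substrate. Reaction: NADPH regeneration, 37C, 1 h, after 10 min compound preincubation at room temperature. Readout: luminescence.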
A general note: Reporter assays use an easily measured gene product as a stand-in for the process of interest.

Assay [5] concerns the target Cytochrome P450 2C9 (Homo sapiens) (UniProt P11712). As to the kind of experiment: Cytochrome P450 Family 2 Subfamily C Member 9 (CYP2C9) small molecule antagonists: luciferase reporter qHTS assay (AID 1671198). Also: nearly all actives have a fitted effect of over 50% in size. Also: potency is read from the fitted curve at half-maximal effect. As to activity change, negative = inhibition: series mostly up to about 120 µM. In outline:
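P450-Glo proluciferin substrate with CYP2C9 enzyme; 10 min RT preincubation, then NADPH regeneration 1 h at 37C; luciferin detection reagent 20 min RT, luminescence in relative luminescence units.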

Assay [6] concerns the target Cytochrome P450 1A2 (Homo sapiens) (UniProt P05177). Description: Cytochrome P450 Family 1 Subfamily A Member 2 (CYP1A2) small molecule antagonists: luciferase reporter qHTS assay (AID 1671199). Also: nearly all actives have a fitted effect of over 50% in size. Also: potency is read from the fitted curve at half-maximal effect. As to activity change, negative = inhibition: series mostly up to about 120 µM. In outline:
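Quantitative high-throughput format using the P450-Glo CYP1A2 system. Reaction initiated by NADPH regeneration solution, 1 h at room temperature, then stopped with detection reagent; luminescence measured 20 min later.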

Assay [7] concerns the target Voltage-gated inwardly rectifying potassium channel KCNH2 (Homo sapiens) (UniProt Q12809). Description: Human Ether-a-go-go-Related Gene (hERG) channel small molecule antagonists: fluorescence cell-based qHTS assay (AID 1671200). Also: nearly all actives have a fitted effect of over 50% in size. Also: potency is read from the fitted curve at half-maximal effect.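 As to activity change, negative = inhibition: hERG-expressing U2OS cells given a thallium stimulus after FluxOR II dye loading; series mostly up to about 77 µM.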 In outline:
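Measured: Tl+ flux via fluorescence (480/540 nm) in hERG-expressing U2OS cells after 1 h dye loading at room temperature.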
On the technique in general: hERG is a cardiac potassium channel; its block is linked to QT prolongation.

Assay [8] concerns the target Cytochrome P450 3A4 (Homo sapiens) (UniProt P08684). Description: Cytochrome P450 Family 3 Subfamily A Member 4 (CYP3A4) small molecule antagonists: luciferase reporter qHTS assay (AID 1671201). Also: nearly all actives have a fitted effect of over 50% in size. Also: potency is read from the fitted curve at half-maximal effect. As to activity change, negative = inhibition: series mostly up to about 120 µM. In outline: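 Setup: enzyme-substrate mix, compound pin transfer, 10 min RT. Reaction: NADPH regeneration solution, 1 h RT. Readout: detection reagent stops turnover, luminescence measured after 20 min, expressed in relative luminescence units.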

Results filed as inconclusive are left out. Unmarked numbers belong to inactive results. Active and inactive are the calls of the source. Calls follow the shape of the dose curve; as a rule, active = well fitted curve in the direction sought with a large enough effect in the repeat runs; inconclusive = weak or mixed curves; inactive = no such curve, though single readings can be large; an effect the other way counts as inactive or inconclusive.
% is scaled to controls: 0 for no effect and ±100 for the full control effect.

Cytochrome P450 2C19 (Homo sapiens), sequence (P33261 whole entry, looked up): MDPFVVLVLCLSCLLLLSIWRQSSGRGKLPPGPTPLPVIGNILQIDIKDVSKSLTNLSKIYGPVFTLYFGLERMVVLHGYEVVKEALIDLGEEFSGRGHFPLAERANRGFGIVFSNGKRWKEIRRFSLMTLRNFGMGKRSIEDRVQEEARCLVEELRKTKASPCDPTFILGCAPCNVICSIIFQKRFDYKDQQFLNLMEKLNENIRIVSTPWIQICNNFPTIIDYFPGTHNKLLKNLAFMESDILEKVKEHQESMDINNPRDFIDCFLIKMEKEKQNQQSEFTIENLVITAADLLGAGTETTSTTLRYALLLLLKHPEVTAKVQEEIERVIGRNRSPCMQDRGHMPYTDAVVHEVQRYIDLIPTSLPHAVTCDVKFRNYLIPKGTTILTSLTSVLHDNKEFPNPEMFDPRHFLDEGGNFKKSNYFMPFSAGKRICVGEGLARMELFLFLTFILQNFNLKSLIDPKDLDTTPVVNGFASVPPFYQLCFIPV
Cytochrome P450 3A4 (Homo sapiens), sequence (P08684 whole entry, looked up): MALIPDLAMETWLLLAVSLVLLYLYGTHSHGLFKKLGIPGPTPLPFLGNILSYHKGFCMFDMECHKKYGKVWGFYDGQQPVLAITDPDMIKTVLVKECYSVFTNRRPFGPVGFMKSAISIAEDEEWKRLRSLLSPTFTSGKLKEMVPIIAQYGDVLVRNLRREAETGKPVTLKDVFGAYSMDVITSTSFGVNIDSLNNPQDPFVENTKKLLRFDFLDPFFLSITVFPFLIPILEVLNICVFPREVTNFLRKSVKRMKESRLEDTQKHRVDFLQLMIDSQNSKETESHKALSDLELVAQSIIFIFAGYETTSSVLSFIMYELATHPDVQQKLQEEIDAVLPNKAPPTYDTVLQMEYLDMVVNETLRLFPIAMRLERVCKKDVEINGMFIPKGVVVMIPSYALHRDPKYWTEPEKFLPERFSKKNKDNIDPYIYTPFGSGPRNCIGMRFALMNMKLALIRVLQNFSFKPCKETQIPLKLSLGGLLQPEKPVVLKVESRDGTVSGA
Voltage-gated inwardly rectifying potassium channel KCNH2 (Homo sapiens), sequence (Q12809 whole entry, looked up): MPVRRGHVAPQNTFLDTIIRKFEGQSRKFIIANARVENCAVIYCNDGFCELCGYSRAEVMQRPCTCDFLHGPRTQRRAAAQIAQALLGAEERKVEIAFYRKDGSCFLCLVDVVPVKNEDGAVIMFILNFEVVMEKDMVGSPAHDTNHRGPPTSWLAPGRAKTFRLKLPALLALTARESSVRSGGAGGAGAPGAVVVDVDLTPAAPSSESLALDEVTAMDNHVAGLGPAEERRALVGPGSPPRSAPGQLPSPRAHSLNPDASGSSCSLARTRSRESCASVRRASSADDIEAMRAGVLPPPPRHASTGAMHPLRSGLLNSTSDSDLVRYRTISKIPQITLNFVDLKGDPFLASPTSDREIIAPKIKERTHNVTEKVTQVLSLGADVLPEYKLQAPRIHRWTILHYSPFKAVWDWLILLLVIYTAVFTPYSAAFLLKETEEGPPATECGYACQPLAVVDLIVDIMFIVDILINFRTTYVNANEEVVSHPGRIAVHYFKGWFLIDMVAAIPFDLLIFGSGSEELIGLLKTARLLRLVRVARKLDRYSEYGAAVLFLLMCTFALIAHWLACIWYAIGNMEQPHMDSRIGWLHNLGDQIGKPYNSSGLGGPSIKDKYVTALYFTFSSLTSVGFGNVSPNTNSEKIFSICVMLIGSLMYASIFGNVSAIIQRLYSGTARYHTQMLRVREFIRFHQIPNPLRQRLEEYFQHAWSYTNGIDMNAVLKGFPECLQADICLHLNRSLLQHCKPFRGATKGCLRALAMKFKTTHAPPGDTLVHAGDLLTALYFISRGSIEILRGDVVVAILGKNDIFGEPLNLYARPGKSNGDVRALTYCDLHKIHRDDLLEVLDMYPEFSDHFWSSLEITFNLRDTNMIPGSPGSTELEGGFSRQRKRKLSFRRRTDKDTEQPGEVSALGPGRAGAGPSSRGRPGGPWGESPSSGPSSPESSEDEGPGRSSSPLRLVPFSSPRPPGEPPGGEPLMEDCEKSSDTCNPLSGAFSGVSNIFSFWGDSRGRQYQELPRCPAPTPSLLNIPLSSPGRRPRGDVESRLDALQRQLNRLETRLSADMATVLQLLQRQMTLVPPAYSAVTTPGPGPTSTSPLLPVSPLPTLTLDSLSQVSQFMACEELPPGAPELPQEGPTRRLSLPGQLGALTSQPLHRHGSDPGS
Cytochrome P450 2C9 (Homo sapiens), sequence (P11712 whole entry, looked up): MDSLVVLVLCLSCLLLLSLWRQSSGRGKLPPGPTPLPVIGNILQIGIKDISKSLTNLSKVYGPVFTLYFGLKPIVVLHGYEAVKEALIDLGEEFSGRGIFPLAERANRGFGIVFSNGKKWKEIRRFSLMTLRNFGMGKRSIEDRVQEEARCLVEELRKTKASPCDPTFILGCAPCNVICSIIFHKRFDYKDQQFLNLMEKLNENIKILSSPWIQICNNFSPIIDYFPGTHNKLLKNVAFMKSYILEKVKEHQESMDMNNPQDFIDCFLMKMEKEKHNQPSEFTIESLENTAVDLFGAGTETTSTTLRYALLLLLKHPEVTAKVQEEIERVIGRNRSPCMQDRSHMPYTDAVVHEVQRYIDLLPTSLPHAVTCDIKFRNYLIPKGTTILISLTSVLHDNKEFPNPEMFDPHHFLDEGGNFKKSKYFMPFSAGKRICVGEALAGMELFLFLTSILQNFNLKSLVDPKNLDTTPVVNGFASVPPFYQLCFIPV
Cytochrome P450 1A2 (Homo sapiens), sequence (P05177 whole entry, looked up): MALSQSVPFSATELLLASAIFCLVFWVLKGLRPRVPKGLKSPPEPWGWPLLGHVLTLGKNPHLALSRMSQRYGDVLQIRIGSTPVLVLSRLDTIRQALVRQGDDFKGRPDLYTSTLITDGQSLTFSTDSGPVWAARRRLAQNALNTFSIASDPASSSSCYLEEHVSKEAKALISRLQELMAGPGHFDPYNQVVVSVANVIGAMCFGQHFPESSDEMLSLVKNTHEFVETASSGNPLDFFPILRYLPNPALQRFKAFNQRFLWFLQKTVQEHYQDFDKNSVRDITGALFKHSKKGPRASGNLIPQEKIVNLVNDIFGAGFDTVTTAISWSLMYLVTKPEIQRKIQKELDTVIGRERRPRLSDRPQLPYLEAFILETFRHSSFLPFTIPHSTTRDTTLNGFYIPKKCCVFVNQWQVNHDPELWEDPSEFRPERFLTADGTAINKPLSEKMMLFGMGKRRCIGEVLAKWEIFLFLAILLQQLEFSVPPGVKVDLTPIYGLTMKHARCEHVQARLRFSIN
Cytochrome P450 2D6 (Homo sapiens), sequence (P10635 whole entry, looked up): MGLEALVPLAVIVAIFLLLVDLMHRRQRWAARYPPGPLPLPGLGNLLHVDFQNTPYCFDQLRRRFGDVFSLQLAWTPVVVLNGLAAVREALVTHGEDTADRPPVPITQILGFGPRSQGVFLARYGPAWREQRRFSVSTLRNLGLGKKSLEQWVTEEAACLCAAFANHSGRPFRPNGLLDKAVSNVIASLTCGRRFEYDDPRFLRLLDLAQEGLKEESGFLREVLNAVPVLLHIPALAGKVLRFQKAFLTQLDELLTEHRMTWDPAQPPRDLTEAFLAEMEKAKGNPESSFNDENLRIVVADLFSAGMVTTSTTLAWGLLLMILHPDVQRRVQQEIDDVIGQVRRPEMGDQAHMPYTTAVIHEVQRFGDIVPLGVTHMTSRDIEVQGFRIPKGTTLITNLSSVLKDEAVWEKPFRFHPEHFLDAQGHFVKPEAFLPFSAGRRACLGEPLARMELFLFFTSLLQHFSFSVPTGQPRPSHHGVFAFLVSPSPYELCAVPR

Take `C=C(Nc1ccc(OCC)cc1)Nc1ccc(OCC)cc1`: the Potency entry in assay [1] and in assay [2] was “inactive” each time.
As to `c1ccc(-c2nc3ccccc3[nH]2)cc1`, the Potency is 31.7 µM (active) in assay [3], 35.6 µM (active) in assay [4], 35.6 µM (active) in assay [5] and 7.1 µM (active) in assay [6]. For the same compound, the Potency result in assay [7] is “inactive”.
Turning to `NCCO/C=C/[C@H](N)C(=O)O`, the Potency result in assay [1] and in assay [2] was “inactive” each time.
Consider `Cn1ccnc1`, for which the Potency entry in assay [3], in assay [4], in assay [5], in assay [6], in assay [7] and in assay [8] was “inactive” throughout.
As to `CCCC(=O)c1cc(O)c(O)cc1O`, the Potency in assay [3] is 51.7 µM (active); in assay [4], 20 µM (active); in assay [5], 26.7 µM (active); in assay [6], 37.7 µM (active). Moreover, the Potency entry in assay [7] was “inactive”.
As to `CCCCCCCCCCCCCCCCCCNC(=O)OC1CCN(C(=O)OC[C@H](COC(=O)N(Cc2cccc[n+]2CC)C(=O)c2ccccc2OC)OC)CC1`, the Potency is 27.5 µM (active) in assay [3], 43.6 µM (active) in assay [4] and 30.9 µM (active) in assay [5]. For the same compound, the Potency entry in assay [6] was “inactive”.
Take `C[C@H](O)CN(C)C`: the Potency result in assay [1] and in assay [2] was “inactive” throughout.
For the compound `CC(=O)OCC1=C(C(=O)O)N2C(=O)[C@@H](NC(=O)Cc3ccccc3)[C@H]2SC1`, the Potency result in assay [1] and in assay [2] was “inactive” each time.
As for `Cc1ncc(C[n+]2csc(CCOP(=O)(O)O)c2C)c(N)n1`, the Potency result in assay [1] and in assay [2] was “inactive” throughout.
Regarding `CCOc1cc(CC(=O)N[C@@H](CC(C)C)c2ccccc2N2CCCCC2)ccc1C(=O)O`, the Potency result in assay [1] and in assay [2] was “inactive” throughout.
Turning to `CC(=O)Nc1ccc(N=Nc2cc(C)ccc2O)cc1`, the Potency was 63.3 µM (active) in assay [3], 56.4 µM (active) in assay [4], 35.6 µM (active) in assay [5] and 31.7 µM (active) in assay [6]. Moreover, the Potency entry in assay [7] was “inactive”.
`CCCC(CCC)C(=O)OC1C[C@H]2CC[C@@H](C1)[N+]2(C)C` (some centres not stated): the Potency result in assay [2] is “inactive”.
Take `O=C(NCc1ncc(C(F)(F)F)cc1Cl)c1c(Cl)cccc1Cl`: the results for the Potency in assay [3], in assay [6] and in assay [8] were 2.83 µM (active), 31.7 µM (active) and 8.94 µM (active), respectively. Moreover, the Potency result in assay [5] and in assay [7] was “inactive” in each case.
As for `O=c1cc[nH]cc1`, the Potency result in assay [3], in assay [5], in assay [7] and in assay [8] was “inactive” each time.
With `CCOC(=O)OC(=O)OCC`, the Potency result in assay [3], in assay [5], in assay [7] and in assay [8] was “inactive” throughout.
For the compound `NC(=O)c1ccccc1Cl`, the Potency entry in assay [3], in assay [5], in assay [6], in assay [7] and in assay [8] was “inactive” in each case.
For the compound `c1ccc(C[P+](c2ccccc2)(c2ccccc2)c2ccccc2)cc1`, the Potency is 0.252 µM (active) in assay [3] and 3.09 µM (active) in assay [7]. For the same compound, the Potency result in assay [5], in assay [6] and in assay [8] was “inactive” each time.
As to `CCC(=O)OC/C=C(\C)CCC=C(C)C`, the Potency result in assay [3], in assay [5], in assay [7] and in assay [8] was “inactive” in each case.
For the compound `CCCCNc1ccc(NCCCC)c2c1C(=O)c1ccccc1C2=O`, the activity change, negative = inhibition is 0.95% [at 23.6 µM] in assay [3], -1.25% [at 23.6 µM] in assay [5], -6.35% [at 15.8 µM] in assay [7] and 15.3% [at 23.6 µM] in assay [8].
In the case of `O=C1c2ccccc2C(=O)c2c(Cl)cccc21`, the Potency entry in assay [3], in assay [7] and in assay [8] was “inactive” each time. For the same compound, in assay [6], the Potency was 0.0473 µM (active).
On to `CCN(CC)c1ccc(C=O)c(O)c1`, for which the Potency result in assay [3], in assay [5], in assay [7] and in assay [8] was “inactive” throughout.
Consider `Oc1ccc2c(c1)CCC2`, for which the Potency result in assay [3], in assay [5], in assay [7] and in assay [8] was “inactive” in each case.
`C=C1CC[C@H]2O[C@]2(C)CC[C@@H]2[C@@H]1CC2(C)C`: the Potency result in assay [3], in assay [5], in assay [6], in assay [7] and in assay [8] was “inactive” each time.
In the case of `CCc1cccc(C)c1N(C(=O)CS(=O)(=O)O)C(C)COC` (configuration not stated), the Potency entry in assay [3], in assay [6] and in assay [7] was “inactive” in each case.
For `Clc1nc(C(Cl)(Cl)Cl)c(Cl)c(Cl)c1Cl`, the Potency was 31.7 µM (active) in assay [3]; 35.6 µM (active) in assay [5]; 2.52 µM (active) in assay [6]; 49 µM (active) in assay [7]; 3.99 µM (active) in assay [8].
For the compound `O=C(CCCCCCCCc1cccnc1)N1CCC(C=C(c2ccccc2)c2ccccc2)CC1`, the Potency result in assay [3] was “inactive”. The results for the Potency in assay [5], in assay [7] and in assay [8] were 0.633 µM (active), 6.92 µM (active) and 0.399 µM (active), respectively.
In the case of `O=C1OCc2ccccc21`, the Potency result in assay [3], in assay [5], in assay [6], in assay [7] and in assay [8] was “inactive” each time.
As for `C/C(=C\c1ccc(C(=O)O)cc1)c1ccc2c(c1)C(C)(C)CCC2(C)C`, the Potency result in assay [3], in assay [5], in assay [6], in assay [7] and in assay [8] was “inactive” throughout.
As to `O[Si](c1ccccc1)(c1ccccc1)c1ccccc1`, the Potency result in assay [3], in assay [6] and in assay [8] was “inactive” throughout. Also, in assay [5], the Potency is 0.564 µM (active).
